As usually defined, the AC50 is the concentration giving half of the maximal activity seen.

Calls of active or inactive are those of the source. How the source made its calls: active means hit-call score of the fitted dose curve at least 0.9, where 1 is the maximum; inactive means score below 0.9.

These results are taken from PubChem BioAssay (EPA / NIEHS).

Read-out in assay [1]: Interleukin-1 alpha (IL1a), IL1A (gene 3552)
The assay is described as follows: BSK_KF3CT_IL1a: BioMAP Diversity Plus: KF3CT Assay for Interleukin-1 alpha (IL1a) Biomarker Activity (AID 2283070). The note with it: primary human keratinocytes with fibroblasts; actives raise or lower the signal. An outline of the steps:
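Readout is IL-1a level by ELISA, compared bidirectionally with DMSO as baseline. Cells: human keratinocytes co-cultured with foreskin fibroblasts, harvested 24 h post-dose.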

Read-out in assay [2]: TIMP metallopeptidase inhibitor 2 (TIMP2), TIMP2 (gene 7077)
In words: BSK_KF3CT_TIMP2: BioMAP Diversity Plus: KF3CT Assay for TIMP metallopeptidase inhibitor 2 (TIMP2) Biomarker Activity (AID 2283071). As to conditions: primary human keratinocytes with fibroblasts; actives raise or lower the signal. An outline of the steps:
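Measurements come from ELISA detection of TIMP-2 at 24 hours in a dosed human keratinocyte and foreskin fibroblast co-culture. DMSO serves as negative control and baseline.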

Read-out in assay [3]: Transforming growth factor beta 1 (TGFb1), TGFB1 (gene 7040)
In words: BSK_KF3CT_TGFb1: BioMAP Diversity Plus: KF3CT Assay for Transforming growth factor beta 1 (TGFb1) Biomarker Activity (AID 2283072). The note with it: primary human keratinocytes with fibroblasts; actives raise or lower the signal. A digest of the protocol:
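TGF-b1 ELISA on a 24 h dosed co-culture of human keratinocytes and foreskin fibroblasts; cytotoxicity tracked in parallel cultures by SRB staining.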

Read-out in assay [4]: C-C motif chemokine 2 (Homo sapiens) (UniProt P13500)
In words: BSK_KF3CT_MCP1: BioMAP Diversity Plus: KF3CT Assay for Monocyte Chemoattractant Protein 1 (MCP1/CCL2) Biomarker Activity (AID 2283073). As to conditions: primary human keratinocytes with fibroblasts; actives raise or lower the signal. A digest of the protocol: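 Keratinocytes and foreskin fibroblasts were co-cultured, dosed with chemical, and sampled 24 h later. MCP-1 was quantified by ELISA, and the endpoint was analyzed with bidirectional fitting using DMSO as negative control.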

Read-out in assay [5]: Matrix Metallopeptidase 9 (MMP9), MMP9 (gene 4318)
The assay is described as follows: BSK_KF3CT_MMP9: BioMAP Diversity Plus: KF3CT Assay for Matrix Metallopeptidase 9 (MMP9) Biomarker Activity (AID 2283074).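 On AC50: MMP9 protein level quantified by ELISA in the co-culture.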 As to conditions: primary human keratinocytes with fibroblasts; actives raise or lower the signal. A digest of the protocol:
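Values come from bidirectional fitting relative to DMSO of MMP-9 levels, which were measured by ELISA. Measurements were taken 24 h after chemical dosing of a keratinocyte and foreskin fibroblast co-culture.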

Read-out in assay [6]: urokinase plasminogen activator (uPA), PLAU (gene 5328)
In words: BSK_KF3CT_uPA: BioMAP Diversity Plus: KF3CT Assay for urokinase plasminogen activator (uPA) Biomarker Activity (AID 2283075). The note with it: primary human keratinocytes with fibroblasts; actives raise or lower the signal. An outline of the steps: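 Values derive from bidirectional fitting against DMSO controls. Keratinocyte/foreskin fibroblast co-cultures received chemical; 24 h later uPA was detected by ELISA, with SRB total-protein staining in parallel wells for overt cytotoxicity.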

Read-out in assay [7]: CD40, CD40 (gene 958)
The assay is described as follows: BSK_LPS_CD40: BioMAP Diversity Plus: LPS Assay for CD40 Biomarker Activity (AID 2283076). The note with it: primary human HUVEC with PBMC; actives raise or lower the signal. A digest of the protocol: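 CD40 signal, measured by ELISA, is fitted in both directions relative to DMSO vehicle. The system is an LPS-driven human vascular primary co-culture of endothelial cells and PBMC, sampled 24 h after compound addition.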

Read-out in assay [8]: Interleukin-8 (IL8), CXCL8 (gene 3576)
The assay is described as follows: BSK_LPS_IL8: BioMAP Diversity Plus: LPS Assay for Interleukin-8 (IL8) Biomarker Activity (AID 2283078). The note with it: primary human HUVEC with PBMC; actives raise or lower the signal. A digest of the protocol:
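Endothelial cells and PBMC from human donors are co-cultured, treated with chemicals and LPS, then assayed for IL-8 by ELISA after 24 h. Parallel SRB staining (0.1% SRB after 10% TCA fixation, 560 nm) flags cytotoxicity.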

Assay [9] in a line: BSK_LPS_SRB: Viability Assessment in the BioMAP Diversity Plus: LPS Assay (AID 2283079).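 Further: total protein by sulforhodamine B absorbance as a cytotoxicity measure; measured one day after compound addition; fitted in both directions against DMSO so loss or gain of signal counts.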 As to conditions: primary human HUVEC with PBMC. An outline of the steps:
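Overt cytotoxicity was gauged by sulforhodamine B total-protein staining in a primary human vascular endothelial and mononuclear cell co-culture 24 h post-dosing. Activity was fitted in both directions relative to DMSO.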

Read-out in assay [10]: Interleukin-1 alpha (IL1a), IL1A (gene 3552)
In words: BSK_LPS_IL1a: BioMAP Diversity Plus: LPS Assay for Interleukin-1 alpha (IL1a) Biomarker Activity (AID 2283080). The note with it: primary human HUVEC with PBMC; actives raise or lower the signal. A digest of the protocol:
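Measured: IL-1 alpha via ELISA at 24 h in LPS-activated human umbilical vein endothelium–PBMC co-culture. Baseline: DMSO, bidirectional fitting.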

Read-out in assay [11]: Monocyte Chemoattractant Protein-1 (MCP1), CCL2 (gene 6347)
The assay is described as follows: BSK_LPS_MCP1: BioMAP Diversity Plus: LPS Assay for Monocyte Chemoattractant Protein-1 (MCP1) Biomarker Activity (AID 2283081).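 On AC50: secreted MCP-1 protein quantified by ELISA in culture supernatant.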 The note with it: primary human HUVEC with PBMC; actives raise or lower the signal. A digest of the protocol: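 LPS-stimulated HUVEC/PBMC co-culture; chemical, 24 h; MCP-1 by ELISA; bidirectional fit vs DMSO; cytotoxicity via SRB (0.1% stain, 10% TCA fix, 560 nm) in parallel wells.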

A short description of assay [12]: BSK_LPS_PGE2: BioMAP Diversity Plus: LPS Assay for Prostaglandin E2 (PGE2) Biomarker Activity (AID 2283082). The note with it: primary human HUVEC with PBMC; actives raise or lower the signal. An outline of the steps:
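Primary human endothelial cells and blood mononuclear cells, co-cultured with LPS, receive test chemical; PGE2 ELISA follows at 24 h, with SRB-stained parallel cultures flagging cytotoxicity.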

Read-out in assay [13]: Tissue Factor, F3 (gene 2152)
In words: BSK_LPS_TissueFactor: BioMAP Diversity Plus: LPS Assay for Tissue Factor Biomarker Activity (AID 2283084). The note with it: primary human HUVEC with PBMC; actives raise or lower the signal. A digest of the protocol: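 In this co-culture system of umbilical vein endothelium with PBMC, stimulated with LPS, cell-surface CD142 is detected by ELISA at 24 h. Endpoint values derive from bidirectional fitting, DMSO serving as baseline.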

Read-out in assay [14]: Tumor necrosis factor (Homo sapiens) (UniProt P01375)
The assay is described as follows: BSK_LPS_TNFa: BioMAP Diversity Plus: LPS Assay for Tumour Necrosis Factor alpha (TNFa) Biomarker Activity (AID 2283085). As to conditions: primary human HUVEC with PBMC; actives raise or lower the signal. An outline of the steps: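 ELISA-based TNFa endpoint in a human endothelial–PBMC co-culture sampled 24 h post-exposure. Curves were fitted in both directions using DMSO as baseline of activity.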

Read-out in assay [15]: Vascular cell adhesion molecule 1 (VCAM1), VCAM1 (gene 7412)
The assay is described as follows: BSK_LPS_VCAM1: BioMAP Diversity Plus: LPS Assay for Vascular cell adhesion molecule 1 (VCAM1) Biomarker Activity (AID 2283086). As to conditions: primary human HUVEC with PBMC; actives raise or lower the signal. An outline of the steps: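 Measured by ELISA: VCAM-1 in LPS-activated HUVEC/PBMC co-cultures 24 h after treatment. Values reflect bidirectional fitting with DMSO as baseline.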

Read-out in a further assay: CD38, CD38 (gene 952)
In words: BSK_SAg_CD38: BioMAP Diversity Plus: SAg Assay for CD38 Biomarker Activity (AID 2283087). The note with it: primary human HUVEC with PBMC; actives raise or lower the signal. An outline of the steps:
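Measures CD38 on a human endothelial/PBMC co-culture driven by SEB and TSST-1, 24 h after compound exposure, using ELISA with fluorescence detection; DMSO defines baseline for bidirectional curve fitting.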

Read-out in assay [16]: CD40, CD40 (gene 958)
In words: BSK_SAg_CD40: BioMAP Diversity Plus: SAg Assay for CD40 Biomarker Activity (AID 2283088). The note with it: primary human HUVEC with PBMC; actives raise or lower the signal. An outline of the steps: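 Fluorescence ELISA read-out of CD40 from umbilical vein endothelium plus peripheral blood mononuclear cells, sampled 24 h after dosing. Values come from bidirectional curve fitting with DMSO as baseline.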

Read-out in the next assay: CD69, CD69 (gene 969)
The assay is described as follows: BSK_SAg_CD69: BioMAP Diversity Plus: SAg Assay for CD69 Biomarker Activity (AID 2283089).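 On AC50: cell surface CD69 protein quantified by ELISA with fluorescence detection.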 As to conditions: primary human HUVEC with PBMC; actives raise or lower the signal. A digest of the protocol:
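HUVEC co-cultured with PBMC were dosed with chemical, and CD69 was measured by ELISA with fluorescence read-out 24 h later. Bidirectional curve fitting used DMSO as negative control and activity baseline.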

Read-out in assay [17]: Macrophage colony-stimulating factor (MCSF), CSF1 (gene 1435)
In words: BSK_LPS_MCSF: BioMAP Diversity Plus: LPS Assay for Macrophage colony-stimulating factor (MCSF) Biomarker Activity (AID 2283083). As to conditions: primary human HUVEC with PBMC; actives raise or lower the signal. An outline of the steps:
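Compound is added to a human vascular primary co-culture of umbilical vein endothelium and blood mononuclear cells. After 24 h, M-CSF is quantified by ELISA. Signal changes are fitted in both directions against DMSO.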

Sequence of Tumor necrosis factor (Homo sapiens) (P01375 whole entry, looked up): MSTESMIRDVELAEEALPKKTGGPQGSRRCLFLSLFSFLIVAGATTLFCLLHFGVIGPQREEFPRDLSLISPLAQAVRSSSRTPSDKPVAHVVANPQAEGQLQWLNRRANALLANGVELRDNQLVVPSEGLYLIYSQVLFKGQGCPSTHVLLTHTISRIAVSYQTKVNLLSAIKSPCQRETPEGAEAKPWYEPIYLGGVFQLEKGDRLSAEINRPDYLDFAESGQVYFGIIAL

As to `CCOP(=S)(OCC)SCS(=O)(=O)CC`, the result in assay [1], in assay [2], in [3], in [4], in assay [5] and in assay [6] was inactive. The outcome is “inactive” with CD40, CD40 (gene 958) [7]; “inactive” in assay [8]; “inactive” in assay [9]; “inactive” in assay [10]; “inactive” in [11]; “inactive” in assay [12]. Also, the outcome in assay [13] is “inactive”; in assay [14], “inactive”; in [15], “inactive”; with CD38, CD38 (gene 952), “inactive”; with CD40, CD40 (gene 958) [16], “inactive”; in the assay with CD69, CD69 (gene 969), “inactive”.

`C=CC(=O)OCC(CC)(COC(=O)C=C)COC(=O)C=C`: the AC50 in [1] is 2.16 µM (active); in [2], 5.38 µM (active); in assay [3] it was 2.37 µM (active); in [4] it was 2.35 µM (active); in [5], 2.34 µM (active); in assay [6] it was 3.11 µM (active). Further, the half-maximal activity concentration (AC50) in the assay with CD40, CD40 (gene 958) [7] is 1.35 µM (active); in [9] it was 2.43 µM (active); in assay [10], 1.46 µM (active); in assay [11], 3.29 µM (active); in [17] it was 1.91 µM (active); in assay [13] it was 2.29 µM (active). Also, the AC50 in assay [15] was 2.79 µM (active); in the assay with CD38, CD38 (gene 952), 1.78 µM (active); with CD40, CD40 (gene 958) [16], 2.12 µM (active); with CD69, CD69 (gene 969), 2.3 µM (active). Also, the outcome in assay [8] and in assay [12] was inactive.

With `ClC(Cl)=C(c1ccc(Cl)cc1)c1ccccc1Cl`, the half-maximal activity concentration (AC50) in assay [1] was 7 µM (active); in assay [2] it was 3.67 µM (active); in assay [3], 5.46 µM (active); in assay [4] it was 7.15 µM (active); in [5], 4.38 µM (active); in assay [6] it was 11.2 µM (active). Besides, the AC50 in the assay with CD40, CD40 (gene 958) [7] is 20 µM (active); in [8], 20 µM (active); in [9], 29.6 µM (active); in [10], 26 µM (active); in assay [11] it was 29.6 µM (active); in assay [17], 20 µM (active). Further, the AC50 is 20 µM (active) in assay [13]; 32.9 µM (active) in assay [15]; 20 µM (active) in the assay with CD38, CD38 (gene 952); 20 µM (active) with CD40, CD40 (gene 958) [16]; 14.6 µM (active) with CD69, CD69 (gene 969). Besides, in assay [12], the result was inactive.

Consider `Nc1ccc(Cl)cc1`, for which the outcome in assay [1], in [2], in assay [3], in assay [4], in assay [5] and in assay [6] was inactive. The outcome was “inactive” with CD40, CD40 (gene 958) [7]; “inactive” in assay [8]; “inactive” in [9]; “inactive” in assay [10]; “inactive” in assay [11]; “inactive” in [12]. The outcome in assay [17] is “inactive”; in [13] it was “inactive”; in [14], “inactive”; in [15], “inactive”; in the assay with CD38, CD38 (gene 952), “inactive”; in the assay with CD40, CD40 (gene 958) [16], “inactive”. Moreover, the outcome with CD69, CD69 (gene 969) was inactive.
